Screening data from PubChem BioAssay.
KinaseGlo FLuc = blocks Kinase-Glo luciferase, a counter-screen artifact; Kinase-Glo luciferase, ATP luminescence, 8 min; Potency, µM (highest dose often 38.3 µM), for the others: top-dose activity change, negative = inhibition, usual class: inhibitors; 200,000 tested, 0.28% active; AID 1379; active = well fitted inhibition curve with a large enough effect; inconclusive = small, poorly fitted or top-dose-only effect; also: potency is read from the fitted curve at half-maximal effect; nearly all actives have a fitted effect of over 60% in size
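Compound is pinned into ATP-containing buffer (10 uM ATP, imidazole pH 7.2, 7 mM MgCl2). Kinase-Glo luciferase reagent is then added. Light output is recorded following an 8-min room-temperature incubation.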
Lamin A splicing = LMNA splicing modulation. HeLa LMNA splicing GFP/RFP minigene ratio, 48 h. Potency, µM (top dose mostly 46.1 µM), inactives show top-dose ratio change, negative = inhibition, usual class: inhibitors. 200,000 tested, 0.01% active; active = well fitted inhibition curve with a large enough effect in the signal ratio, with a control signal flat, not every such curve was filed as active; inconclusive = small, poorly fitted or top-dose-only effect, or effect the other way, or a change in a side signal; the % refers to the signal ratio; also: potency is read from the fitted curve at half-maximal effect
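S3 HeLa cells stably expressing lamin A-EGFP splicing minigene plus DsRed2, 600 cells/well, 48 h compound exposure at 37C. Laser-scanning cytometry; analysed as GFP (500-530 nm)/RFP (575-640 nm) total intensity ratio; 0.5% DMSO vehicle.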
ALDH1A1 block = blocks purified human ALDH1A1 activity; P00352; Purified ALDH1A1, NADH fluorescence, propionaldehyde substrate; Potency, µM (highest dose often 75.3 µM), without a hit: top-dose activity, negative = inhibition, most hits filed as inhibitors; 220,000 tested, 7.3% active; AID 1030;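 also: potency is read from the fitted curve at half-maximal effect; plate controls were no enzyme wells and a reference inhibitor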
IMPase inh = IMPase inhibition in cells | P97697 | CHO-M1 cells, IP1 accumulation, HTRF TR-FRET ratio | inhibition (IP1 accumulation), % at 46.1 µM | 120,000 tested, under 10 active | AID 901; active = well fitted curve in the direction sought with a large enough effect in the signal ratio, not every such curve was filed as active; inconclusive = small, poorly fitted or top-dose-only effect, or a change in a side signal; inactive = no such curve, though single readings can be large or run the other way; the % refers to the signal ratio;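 also: cells stimulated with carbachol in lithium chloride buffer; plate controls were DMSO basal wells for no effect and reference inhibitor wells for full effect; higher means more IMPase inhibition seen as more IP1 and lower FRET ratio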
Target sequence (P97697 whole entry, looked up): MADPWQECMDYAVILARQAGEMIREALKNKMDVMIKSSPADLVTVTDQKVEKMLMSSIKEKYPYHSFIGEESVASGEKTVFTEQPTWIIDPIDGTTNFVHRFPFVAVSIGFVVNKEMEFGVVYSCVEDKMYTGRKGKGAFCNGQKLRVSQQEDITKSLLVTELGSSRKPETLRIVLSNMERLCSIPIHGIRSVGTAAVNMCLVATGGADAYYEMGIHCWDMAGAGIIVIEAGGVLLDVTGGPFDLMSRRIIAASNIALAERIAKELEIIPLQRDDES
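Carbachol-driven Gq signalling in CHO-M1 cells (2000/well) generates IP1. Compounds that block IMPase raise IP1 and so reduce the FRET signal from Eu-anti-IP1 and d2-IP1 after a 10 min room-temperature lysis.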
PNC inhibitor = inhibitors of perinucleolar compartment assembly | activity change (PNC), negative = inhibition, % at 10 µM | PC3M PTB-GFP, PNC prevalence imaging, 16 h; active compounds read low | 140,000 tested, 3.1% active;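 active = readout at or below -70, meaning at least 70% loss of cells showing the perinucleolar compartment, a nuclear body marking cancer cells; inconclusive = readout between -30 and a set limit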;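 also: plate controls were DMSO wells for no effect and camptothecin positive control wells for full effect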
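Compounds are pinned in duplicate onto adhered PC3M cells stably expressing GFP-tagged PTB and incubated 16 h at 37 C. Cells are then fixed, nuclei stained with Hoechst, and PNC-positive cells counted.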
HPGD block = blocks human HPGD enzyme activity; Potency, µM, inactives show at the highest dose activity change, negative = inhibition, most hits filed as inhibitors; AID 894; purified HPGD, NADH fluorescence kinetic, PGE2 substrate; 150,000 tested, 4.3% active; P15428; also: potency is read from the fitted curve at half-maximal effect
Target sequence (P15428 whole entry, looked up): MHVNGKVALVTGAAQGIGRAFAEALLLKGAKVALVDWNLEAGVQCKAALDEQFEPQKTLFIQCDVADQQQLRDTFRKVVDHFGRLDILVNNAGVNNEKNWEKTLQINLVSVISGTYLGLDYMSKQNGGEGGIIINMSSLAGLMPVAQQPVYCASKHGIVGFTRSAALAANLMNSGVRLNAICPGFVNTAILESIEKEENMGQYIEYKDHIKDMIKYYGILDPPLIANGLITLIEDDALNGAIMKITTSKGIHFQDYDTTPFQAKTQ
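NADH formation kinetics: reaction with 30 uM PGE2 and 1 mM NAD+ (final), 20 nM enzyme, Tris-HCl pH 8 with Tween 20, after 15 min compound preincubation at room temperature. Fluorescence change, last versus first of five reads.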
Starred values were filed as active, the others as inactive; ? = inconclusive; . = no result given; [ ] = another dose, or the depositor's remark. An excerpt weighted towards active compounds, which were near 10% of everything screened. Unless noted, calls follow the shape of the dose curve; as a rule, active = well fitted inhibition curve with a large enough effect (not every such curve was filed as active); inconclusive = small, poorly fitted or top-dose-only effect, or another doubt; inactive = no such curve, though single readings can be large or run the other way. Unless noted, % is scaled to controls: 0 for no effect and ±100 for the full control effect.

SMILES	KinaseGlo FLuc	Lamin A splicing	ALDH1A1 block	IMPase inh	PNC inhibitor	HPGD block
COC(=O)C(CC(=O)c1ccc(Cl)cc1)c1ccc(C)cc1 (stereo not given)	2.0%	-8.1%	-3.6%	-0.4	-100.0*	-10.4%
Cc1ccc(S(=O)(=O)N2CCOCC2)cc1NC(=O)CSc1cccc[n+]1[O-]	.	-8.1%	-5.9%	-9.0	40.8	.
NC(=O)/N=N/C(N)=O	.	.	0.447µM*	.	.	10µM*
C=CCC(C)(O)C(=O)OCC (stereo not given)	0.5%	.	-15.6%	.	.	-6.5%
CCN(CC)S(=O)(=O)c1cc(-c2nnc(Nc3ccc(OC)c(C(N)=O)c3)c3ccccc23)ccc1C	.	.	.	-2.9	.	.
CCCCCC1CC(CC(=O)Nc2nncs2)C(=O)O1 (stereo not given)	-0.3%	-1.6%	5.4%	1.0	-100.0*	-17.3%
O=C(c1ccc([N+](=O)[O-])cc1)N(Cc1ccco1)c1ccccn1	.	7.6%[46 µM]	.	.	.	.
O=C1N(Cc2ccccc2F)c2ccccc2C12OCCCO2	-1.6%	10.6%	22.4µM*	-0.5	9.1	-6.1%
c1ccc2c(c1)OCC(c1nnc3sc(-c4ccc5c(c4)OCO5)nn13)O2 (stereo not given)	-3.0%	?	?	-3.4	32.2	?
O=C(O)/C=C/C(=O)Nc1ccc(OC(F)(F)Cl)cc1	0.6%	?	25.1µM*	.	.	.
O=C(c1csc2c1CCCC2)N1CCCCC1	-3.1%	2.4%	0.2%	5.0	11.9	1.58µM*
S=C(Nc1ccccc1)Nn1cnnc1	1.8%	-5.6%	6.31µM*	.	0.0	14.1µM*
Cc1cccnc1NCc1ccc(O)c2ncccc12	12.5%	?	20µM*	2.9	-22.0	-27.2%
Cc1c(N=Cc2nc3ccccc3n2C)c(=O)n(-c2ccccc2)n1C	11.2µM*	7.4%	7.5%	4.8	21.0	-6.0%
COc1ccccc1CCn1c(=O)cnc2cncnc21	.	?	1.41µM*	.	.	.
Cc1cccc([N+](=O)[O-])c1C	.	.	-4.8%	.	.	-2.0%
COc1ccccc1N1CCN(C(=O)CSc2nnc3c4ccccc4n(CC(=O)O)c3n2)CC1	3.1%	-4.9%	-3.6%	-7.8	?	-6.3%
Cn1c(SCC(=O)c2cc(Cl)c(Cl)s2)nnc1-c1ccco1	.	.	28.2µM*	.	.	.
NCCCNC(=O)c1cc2ccccc2[nH]1	-1.3%	-12.2%	-4.9%	4.4	?	-13.0%
COC(=O)c1ccc(C(NC(=O)c2ccccc2)[C@]2(C)C[C@H]2C2CCCCC2)cc1 (stereo not given in full)	-2.0%	.	1.26µM*	.	.	-7.8%
Cc1ccn2cc(-c3ccc4c(c3)NC(=O)CO4)nc2c1	-16.6%	-9.9%[46 µM]	-10.2%	.	.	.
COCC(=O)N1CCC2(CCCN(C(=O)Nc3ccc(OC)cc3)C2)CC1	-2.7%	.	-1.1%	.	.	-7.3%
O=C1COc2ccc(-c3csc(NCC4CCCO4)n3)cc2N1 (stereo not given)	-0.7%	-0.7%	5.8%	6.7	13.1	-13.8%
CC(C)=Cc1c(O)nc2ccccn2c1=O	-0.6%	.	-12.7%	.	.	.
CCn1c(Cc2cccn2C)nnc1SCC(=O)c1ccc(C)cc1	0.4%	2.8%	10µM*	2.1	1.6	?
CN1CCc2cc3c(cc2C(=O)Cc2ccc4c(c2C1)OCO4)OCO3	1.8%	.	-1.7%	15.6	.	-8.3%
COCCSc1ccccc1C(=O)Nc1ccc2c(c1)OCO2	-7.5%	.	-8.9%	.	.	.
COc1cccc(OC)c1C(=O)NC(=S)Nc1ccc2c(c1)Cc1ccccc1-2	-3.9%	3.0%	10µM*	7.1	?	-16.5%
Cc1cccc(N2CC(O)=C(c3nc4ccccc4n3C)C2=N)c1	-4.1%	-5.3%	5.9%	-3.5	?	11.2µM*
Cc1ccc(NS(=O)(=O)N(C)C)cc1	2.1%	-5.5%	4.8%	-7.0	-100.0*	?
